# Laboratory results published in paper PMC7862700, “An all-to-all approach to the identification of sequence-specific readers for epigenetic DNA modifications on cytosine”.
# Legend:
# Assay in all cases: DAPPL (digital affinity profiling via proximity ligation, sequencing); 10 mM Tris-HCl pH 7.5, 50 mM NaCl, 1 mM DTT, 4% glycerol, room temperature, 30 min; GST-TFs on glutathione beads, 16-mer random dsDNA library, 0.1% formaldehyde crosslink after washing; high values mean tight binding
# FEV = molecular target: T1, FEV (Homo sapiens, UniProt Q99581 1-238); settings: protein: recombinant; tags: N-terminal GST; dsDNA, one strand shown
# T1 sequence: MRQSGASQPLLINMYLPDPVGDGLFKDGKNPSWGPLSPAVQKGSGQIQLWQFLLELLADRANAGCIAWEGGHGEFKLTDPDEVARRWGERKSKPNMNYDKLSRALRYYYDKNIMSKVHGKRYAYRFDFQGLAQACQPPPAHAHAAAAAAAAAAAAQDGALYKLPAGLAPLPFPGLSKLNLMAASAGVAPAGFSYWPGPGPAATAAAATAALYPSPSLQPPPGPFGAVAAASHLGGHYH
# Outline: (§1)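 The binding signal reported is, for every hexamer, its read frequency for a factor over its read frequency for the tag-only sample. Reads came from pools of yeast-expressed, GST-fused human transcription factors on glutathione beads, barcoded with DNA and mixed with that sample, which were incubated with 200 nmole of a random double-stranded 16-mer DNA library in Tris/NaCl/DTT/glycerol buffer at room temperature for 30 min. After washing, the pools were crosslinked with 0.1% formaldehyde, proximity-ligated with BsaI/T4 ligase for 1 h at 37 °C, PCR-amplified and sequenced on an Illumina NextSeq500.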
# ETV5 = ETV5 (Homo sapiens, UniProt P41161 1-510); settings: protein: recombinant; tags: N-terminal GST; dsDNA, one strand shown
# Outline: as §1
# HSF1 = HSF1 (Homo sapiens, UniProt Q00613 1-529); settings: protein: recombinant; tags: N-terminal GST; chain copies: 3; dsDNA, one strand shown
# Outline: as §1
# SPIC = molecular target: T2, SPIC (Homo sapiens, UniProt Q8N5J4 1-248); settings: protein: recombinant; tags: N-terminal GST; dsDNA, one strand shown
# T2 sequence: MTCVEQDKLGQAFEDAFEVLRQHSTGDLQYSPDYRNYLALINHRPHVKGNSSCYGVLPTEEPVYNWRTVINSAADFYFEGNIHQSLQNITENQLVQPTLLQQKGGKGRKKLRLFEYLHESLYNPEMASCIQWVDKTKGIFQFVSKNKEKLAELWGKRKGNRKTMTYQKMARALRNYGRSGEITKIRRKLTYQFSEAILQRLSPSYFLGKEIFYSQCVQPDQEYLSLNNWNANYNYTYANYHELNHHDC
# Outline: as §1
# ELF4 = ELF4 (Homo sapiens, UniProt Q99607 1-663); settings: protein: recombinant; tags: N-terminal GST; dsDNA, one strand shown
# Outline: as §1
# ELK4 = molecular target: T3, ELK4 (Homo sapiens, UniProt P28324-2 1-405); settings: protein: recombinant; tags: N-terminal GST; dsDNA, one strand shown
# T3 sequence: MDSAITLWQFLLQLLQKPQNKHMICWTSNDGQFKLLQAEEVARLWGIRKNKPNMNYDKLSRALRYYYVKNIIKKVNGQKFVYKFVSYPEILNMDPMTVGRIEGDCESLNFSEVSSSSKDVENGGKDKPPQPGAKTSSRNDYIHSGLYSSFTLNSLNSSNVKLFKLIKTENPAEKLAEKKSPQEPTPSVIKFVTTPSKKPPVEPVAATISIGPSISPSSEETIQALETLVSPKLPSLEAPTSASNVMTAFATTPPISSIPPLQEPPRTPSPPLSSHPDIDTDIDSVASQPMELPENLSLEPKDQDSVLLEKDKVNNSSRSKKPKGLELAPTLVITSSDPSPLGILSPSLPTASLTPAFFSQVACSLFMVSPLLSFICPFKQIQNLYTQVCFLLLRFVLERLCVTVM
# Outline: as §1
# ETV2 = molecular target: T4, ETV2 (Homo sapiens, UniProt O00321 1-342); settings: protein: recombinant; tags: N-terminal GST; dsDNA, one strand shown
# T4 sequence: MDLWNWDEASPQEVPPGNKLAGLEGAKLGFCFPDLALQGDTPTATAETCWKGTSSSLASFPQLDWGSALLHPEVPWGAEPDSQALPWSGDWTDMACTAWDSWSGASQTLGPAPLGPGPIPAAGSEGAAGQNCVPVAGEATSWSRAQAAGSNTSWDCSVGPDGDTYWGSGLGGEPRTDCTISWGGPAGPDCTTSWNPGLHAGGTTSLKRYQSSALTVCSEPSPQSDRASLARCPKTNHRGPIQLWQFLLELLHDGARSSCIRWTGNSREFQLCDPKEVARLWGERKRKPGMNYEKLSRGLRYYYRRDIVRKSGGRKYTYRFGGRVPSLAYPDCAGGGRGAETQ
# Outline: as §1
# ELF3 = molecular target: T5, ELF3 (Homo sapiens, UniProt P78545 1-371); settings: protein: recombinant; tags: N-terminal GST; dsDNA, one strand shown
# T5 sequence: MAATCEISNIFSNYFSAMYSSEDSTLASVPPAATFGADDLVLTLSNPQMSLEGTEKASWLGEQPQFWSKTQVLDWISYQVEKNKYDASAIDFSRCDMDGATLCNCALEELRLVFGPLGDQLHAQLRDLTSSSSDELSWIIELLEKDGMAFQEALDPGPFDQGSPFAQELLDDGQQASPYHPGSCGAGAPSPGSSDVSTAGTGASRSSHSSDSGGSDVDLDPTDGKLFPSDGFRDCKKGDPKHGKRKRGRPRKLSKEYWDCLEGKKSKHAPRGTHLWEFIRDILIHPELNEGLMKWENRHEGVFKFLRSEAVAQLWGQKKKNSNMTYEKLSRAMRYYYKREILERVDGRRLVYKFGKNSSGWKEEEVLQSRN
# Outline: as §1
# CRX = CRX (Homo sapiens, UniProt O43186 1-299); settings: protein: recombinant; tags: N-terminal GST; dsDNA, one strand shown
# Outline: as §1
# ETV1 = ETV1 (Homo sapiens, UniProt P50549 1-477); settings: protein: recombinant; tags: N-terminal GST; dsDNA, one strand shown
# Outline: as §1
# ERF = molecular target: T6, ERF (Homo sapiens, UniProt P50548 1-548); settings: protein: recombinant; tags: N-terminal GST; dsDNA, one strand shown
# T6 sequence: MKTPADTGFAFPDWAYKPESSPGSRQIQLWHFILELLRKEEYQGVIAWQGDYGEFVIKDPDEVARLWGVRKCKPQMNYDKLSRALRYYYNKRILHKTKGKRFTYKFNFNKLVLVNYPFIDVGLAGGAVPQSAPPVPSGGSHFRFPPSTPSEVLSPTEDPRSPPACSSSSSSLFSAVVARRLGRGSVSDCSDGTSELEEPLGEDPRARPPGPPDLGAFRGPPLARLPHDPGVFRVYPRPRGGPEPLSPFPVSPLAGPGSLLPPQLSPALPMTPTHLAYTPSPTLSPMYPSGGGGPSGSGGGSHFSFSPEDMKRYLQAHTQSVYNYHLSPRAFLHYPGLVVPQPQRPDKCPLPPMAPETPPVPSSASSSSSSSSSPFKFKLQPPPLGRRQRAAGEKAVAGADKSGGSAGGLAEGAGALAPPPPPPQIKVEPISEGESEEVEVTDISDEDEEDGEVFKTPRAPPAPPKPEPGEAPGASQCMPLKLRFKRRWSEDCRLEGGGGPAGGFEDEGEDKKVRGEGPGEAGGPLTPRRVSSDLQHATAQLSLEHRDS
# Outline: as §1
# ETV3L = molecular target: T7, ETV3L (Homo sapiens, UniProt Q6ZN32 1-361); settings: protein: recombinant; tags: N-terminal GST; dsDNA, one strand shown
# T7 sequence: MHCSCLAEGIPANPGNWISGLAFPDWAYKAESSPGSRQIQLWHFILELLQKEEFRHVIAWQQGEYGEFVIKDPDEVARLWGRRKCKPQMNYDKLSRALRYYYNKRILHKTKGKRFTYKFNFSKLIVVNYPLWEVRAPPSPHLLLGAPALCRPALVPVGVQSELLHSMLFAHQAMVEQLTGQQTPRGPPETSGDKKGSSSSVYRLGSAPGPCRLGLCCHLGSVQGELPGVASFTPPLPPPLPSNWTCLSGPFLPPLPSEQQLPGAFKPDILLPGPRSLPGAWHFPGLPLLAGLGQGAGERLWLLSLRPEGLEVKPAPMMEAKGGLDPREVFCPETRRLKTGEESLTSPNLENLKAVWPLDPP
# Outline: as §1
# ETS2 = molecular target: T8, ETS2 (Homo sapiens, UniProt P15036 1-469); settings: protein: recombinant; tags: N-terminal GST; dsDNA, one strand shown
# T8 sequence: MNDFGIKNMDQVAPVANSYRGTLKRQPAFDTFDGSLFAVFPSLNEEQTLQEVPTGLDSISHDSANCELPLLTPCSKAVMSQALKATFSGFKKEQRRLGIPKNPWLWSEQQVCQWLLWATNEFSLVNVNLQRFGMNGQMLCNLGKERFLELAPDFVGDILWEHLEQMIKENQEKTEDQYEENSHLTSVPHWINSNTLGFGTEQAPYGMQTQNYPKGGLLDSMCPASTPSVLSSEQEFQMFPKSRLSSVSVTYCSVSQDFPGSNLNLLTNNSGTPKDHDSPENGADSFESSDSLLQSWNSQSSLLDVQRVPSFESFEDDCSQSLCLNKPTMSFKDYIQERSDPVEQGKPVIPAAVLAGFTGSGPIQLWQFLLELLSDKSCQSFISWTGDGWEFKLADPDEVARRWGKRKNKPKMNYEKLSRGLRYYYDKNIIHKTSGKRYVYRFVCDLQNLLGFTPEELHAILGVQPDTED
# Outline: as §1
# SPDEF = molecular target: T9, SPDEF (Homo sapiens, UniProt O95238 1-335); settings: protein: recombinant; tags: N-terminal GST; dsDNA, one strand shown
# T9 sequence: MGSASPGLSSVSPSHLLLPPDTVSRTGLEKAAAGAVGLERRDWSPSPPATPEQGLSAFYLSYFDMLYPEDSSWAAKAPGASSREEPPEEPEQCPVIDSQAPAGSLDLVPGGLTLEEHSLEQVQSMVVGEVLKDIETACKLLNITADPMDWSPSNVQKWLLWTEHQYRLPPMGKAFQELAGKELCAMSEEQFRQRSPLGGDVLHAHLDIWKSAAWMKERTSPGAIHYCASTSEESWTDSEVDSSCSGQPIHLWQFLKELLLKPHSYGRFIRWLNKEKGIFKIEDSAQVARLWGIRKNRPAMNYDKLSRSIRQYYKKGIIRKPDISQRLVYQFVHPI
# Outline: as §1
# ETV7 = molecular target: T10, ETV7 (Homo sapiens, UniProt Q9Y603 1-341); settings: protein: recombinant; tags: N-terminal GST; dsDNA, one strand shown
# T10 sequence: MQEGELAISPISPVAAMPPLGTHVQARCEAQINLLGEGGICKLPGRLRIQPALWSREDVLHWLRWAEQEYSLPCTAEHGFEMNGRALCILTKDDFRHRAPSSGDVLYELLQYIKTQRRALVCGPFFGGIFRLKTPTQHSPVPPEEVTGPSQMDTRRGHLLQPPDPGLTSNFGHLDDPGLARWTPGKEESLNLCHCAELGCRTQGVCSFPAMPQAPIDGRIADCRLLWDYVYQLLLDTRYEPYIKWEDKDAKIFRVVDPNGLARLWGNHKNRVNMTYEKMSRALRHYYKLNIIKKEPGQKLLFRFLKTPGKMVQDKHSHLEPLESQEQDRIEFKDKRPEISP
# Outline: as §1
# ELF5 = molecular target: T11, ELF5 (Homo sapiens, UniProt Q9UKW6-2 1-255); settings: protein: recombinant; tags: N-terminal GST; dsDNA, one strand shown
# T11 sequence: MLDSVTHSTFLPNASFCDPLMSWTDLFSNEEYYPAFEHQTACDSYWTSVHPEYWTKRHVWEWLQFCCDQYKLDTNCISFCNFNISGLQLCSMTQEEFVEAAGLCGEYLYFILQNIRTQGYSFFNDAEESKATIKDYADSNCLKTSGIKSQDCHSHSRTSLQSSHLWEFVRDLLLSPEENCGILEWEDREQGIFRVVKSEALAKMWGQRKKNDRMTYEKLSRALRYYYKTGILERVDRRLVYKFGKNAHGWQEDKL
# Outline: as §1
# ETV3 = molecular target: T12, ETV3 (Homo sapiens, UniProt P41162-2 1-143); settings: protein: recombinant; tags: N-terminal GST; dsDNA, one strand shown
# T12 sequence: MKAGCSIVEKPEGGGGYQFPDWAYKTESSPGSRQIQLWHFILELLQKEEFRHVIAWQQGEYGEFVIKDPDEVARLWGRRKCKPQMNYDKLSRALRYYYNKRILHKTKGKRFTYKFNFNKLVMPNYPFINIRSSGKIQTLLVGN
# Outline: as §1
# ETV6 = ETV6 (Homo sapiens, UniProt P41212 1-452); settings: protein: recombinant; tags: N-terminal GST; dsDNA, one strand shown
# Outline: as §1
# ELF4, sequence (Q99607 whole entry): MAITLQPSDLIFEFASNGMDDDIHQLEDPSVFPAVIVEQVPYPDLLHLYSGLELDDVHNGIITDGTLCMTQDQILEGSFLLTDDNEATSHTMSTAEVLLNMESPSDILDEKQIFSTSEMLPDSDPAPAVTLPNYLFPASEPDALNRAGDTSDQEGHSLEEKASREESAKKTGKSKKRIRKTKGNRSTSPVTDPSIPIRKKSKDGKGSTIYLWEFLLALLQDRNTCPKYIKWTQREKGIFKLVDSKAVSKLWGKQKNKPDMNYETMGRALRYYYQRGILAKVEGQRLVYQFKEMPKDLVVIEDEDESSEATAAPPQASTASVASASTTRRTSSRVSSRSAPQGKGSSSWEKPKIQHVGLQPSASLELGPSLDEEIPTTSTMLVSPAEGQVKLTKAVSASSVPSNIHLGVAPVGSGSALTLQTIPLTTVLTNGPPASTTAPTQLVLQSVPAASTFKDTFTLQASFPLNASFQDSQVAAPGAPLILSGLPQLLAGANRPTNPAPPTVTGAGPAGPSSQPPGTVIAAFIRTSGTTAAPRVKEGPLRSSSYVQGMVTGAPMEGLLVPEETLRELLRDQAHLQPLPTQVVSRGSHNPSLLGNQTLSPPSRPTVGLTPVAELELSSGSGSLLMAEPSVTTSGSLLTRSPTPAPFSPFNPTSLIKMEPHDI
# CRX, sequence (O43186 whole entry): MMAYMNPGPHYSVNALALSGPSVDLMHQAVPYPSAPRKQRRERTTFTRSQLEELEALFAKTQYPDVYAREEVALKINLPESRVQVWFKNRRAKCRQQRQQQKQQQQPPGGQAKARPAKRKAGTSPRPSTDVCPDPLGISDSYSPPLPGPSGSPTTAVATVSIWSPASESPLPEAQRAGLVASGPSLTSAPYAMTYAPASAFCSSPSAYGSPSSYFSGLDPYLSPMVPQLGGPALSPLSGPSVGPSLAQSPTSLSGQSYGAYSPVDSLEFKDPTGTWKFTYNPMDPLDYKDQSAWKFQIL
# ETV1, sequence (P50549 whole entry): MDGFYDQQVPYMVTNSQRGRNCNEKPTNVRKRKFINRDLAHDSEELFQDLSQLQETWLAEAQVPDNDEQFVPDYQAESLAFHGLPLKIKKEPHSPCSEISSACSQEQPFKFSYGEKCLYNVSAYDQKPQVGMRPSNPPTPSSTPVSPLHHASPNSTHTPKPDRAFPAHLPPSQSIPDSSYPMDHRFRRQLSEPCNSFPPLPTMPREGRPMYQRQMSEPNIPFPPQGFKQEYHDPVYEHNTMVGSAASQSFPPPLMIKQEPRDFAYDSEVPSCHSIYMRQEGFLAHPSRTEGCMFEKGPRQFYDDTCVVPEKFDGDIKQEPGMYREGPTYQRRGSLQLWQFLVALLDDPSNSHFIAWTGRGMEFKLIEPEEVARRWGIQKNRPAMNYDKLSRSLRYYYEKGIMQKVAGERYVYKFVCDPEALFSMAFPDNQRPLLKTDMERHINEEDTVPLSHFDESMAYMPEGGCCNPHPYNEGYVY
# HSF1, sequence (Q00613 whole entry): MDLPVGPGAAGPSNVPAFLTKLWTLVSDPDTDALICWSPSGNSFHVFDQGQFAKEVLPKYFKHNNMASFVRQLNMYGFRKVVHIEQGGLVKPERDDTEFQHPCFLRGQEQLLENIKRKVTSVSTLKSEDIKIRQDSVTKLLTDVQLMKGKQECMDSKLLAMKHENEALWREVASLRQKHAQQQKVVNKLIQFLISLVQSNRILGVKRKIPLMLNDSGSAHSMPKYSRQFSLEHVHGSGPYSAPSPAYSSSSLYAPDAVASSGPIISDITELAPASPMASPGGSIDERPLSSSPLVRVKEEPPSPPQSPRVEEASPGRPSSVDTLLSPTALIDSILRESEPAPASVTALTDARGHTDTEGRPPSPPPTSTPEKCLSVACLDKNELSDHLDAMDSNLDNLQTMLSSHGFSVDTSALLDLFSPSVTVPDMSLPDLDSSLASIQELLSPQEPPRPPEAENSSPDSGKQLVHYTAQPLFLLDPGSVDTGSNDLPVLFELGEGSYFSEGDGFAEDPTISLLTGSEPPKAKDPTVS
# ETV5, sequence (P41161 whole entry): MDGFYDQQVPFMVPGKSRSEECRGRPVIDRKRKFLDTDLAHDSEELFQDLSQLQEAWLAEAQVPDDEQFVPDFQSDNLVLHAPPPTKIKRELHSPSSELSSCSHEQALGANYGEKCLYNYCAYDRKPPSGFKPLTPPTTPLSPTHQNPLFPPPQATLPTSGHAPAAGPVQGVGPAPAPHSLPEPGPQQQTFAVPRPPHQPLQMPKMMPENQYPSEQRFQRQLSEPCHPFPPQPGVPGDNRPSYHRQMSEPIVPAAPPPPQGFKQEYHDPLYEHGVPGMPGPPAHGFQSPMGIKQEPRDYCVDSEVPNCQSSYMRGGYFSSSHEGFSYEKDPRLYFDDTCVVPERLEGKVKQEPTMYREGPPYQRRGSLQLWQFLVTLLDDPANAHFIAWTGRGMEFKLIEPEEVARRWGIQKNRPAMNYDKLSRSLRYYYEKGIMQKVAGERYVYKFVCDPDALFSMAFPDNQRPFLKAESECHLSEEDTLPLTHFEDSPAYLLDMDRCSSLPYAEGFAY
# ETV6, sequence (P41212 whole entry): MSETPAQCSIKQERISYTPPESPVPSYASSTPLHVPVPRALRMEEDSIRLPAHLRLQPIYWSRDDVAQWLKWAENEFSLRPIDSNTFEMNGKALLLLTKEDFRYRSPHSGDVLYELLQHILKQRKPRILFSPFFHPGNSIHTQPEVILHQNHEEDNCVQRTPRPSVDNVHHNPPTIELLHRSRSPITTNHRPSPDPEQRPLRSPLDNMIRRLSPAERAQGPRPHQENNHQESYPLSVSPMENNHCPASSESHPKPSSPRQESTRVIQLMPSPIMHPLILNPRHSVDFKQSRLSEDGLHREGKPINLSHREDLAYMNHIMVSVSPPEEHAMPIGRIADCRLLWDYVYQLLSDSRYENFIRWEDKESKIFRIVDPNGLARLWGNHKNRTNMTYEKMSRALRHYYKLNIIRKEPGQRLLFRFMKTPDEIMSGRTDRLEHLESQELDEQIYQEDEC
sequence,measurement,setting,value
TTTATC,binding signal,FEV,"1.14 fold enrichment (6-mer frequency, TF over GST control)"
same,binding signal,ETV5,"1.2 fold enrichment (6-mer frequency, TF over GST control)"
same,binding signal,HSF1,"1.65 fold enrichment (6-mer frequency, TF over GST control)"
same,binding signal,SPIC,"1.26 fold enrichment (6-mer frequency, TF over GST control)"
same,binding signal,ELF4,"1.2 fold enrichment (6-mer frequency, TF over GST control)"
same,binding signal,ELK4,"1.4 fold enrichment (6-mer frequency, TF over GST control)"
same,binding signal,ETV2,"1.24 fold enrichment (6-mer frequency, TF over GST control)"
same,binding signal,ELF3,"1.18 fold enrichment (6-mer frequency, TF over GST control)"
same,binding signal,CRX,"2.15 fold enrichment (6-mer frequency, TF over GST control)"
same,binding signal,ETV1,"1.18 fold enrichment (6-mer frequency, TF over GST control)"
same,binding signal,ERF,"1.19 fold enrichment (6-mer frequency, TF over GST control)"
same,binding signal,ETV3L,"1.35 fold enrichment (6-mer frequency, TF over GST control)"
same,binding signal,ETS2,"1.26 fold enrichment (6-mer frequency, TF over GST control)"
same,binding signal,SPDEF,"1.25 fold enrichment (6-mer frequency, TF over GST control)"
same,binding signal,ETV7,"1.22 fold enrichment (6-mer frequency, TF over GST control)"
same,binding signal,ELF5,"1.26 fold enrichment (6-mer frequency, TF over GST control)"
same,binding signal,ETV3,"1.29 fold enrichment (6-mer frequency, TF over GST control)"
same,binding signal,ETV6,"1.24 fold enrichment (6-mer frequency, TF over GST control)"
